Shown are actives, neighbours in structure and some others; about 2.7% of the full set was active somewhere.
BRCA1 expr act: activators of BRCA1 expression | MCF7-BRCA1-FFLuc reporter, luminescence, 48 h; response scale: scaled: vehicle 0%, 10 µM genistein 100% | hit rate 1.1% among 380,000 | Potency, µM (series often up to 46.1 µM), hits mostly activators; also: nearly all actives have a fitted effect of over 80% in size
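Luminescence from a BRCA1-driven firefly luciferase in MCF7 cells was the read-out, taken 15 min after substrate addition following 48 h compound exposure at 37 °C. Data were normalized to a 10 microM genistein control and DMSO vehicle.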
GLP1R ag: GLP-1 receptor (human) agonism; hit rate 0.007% among 380,000; HEK293 GLP-1R CRE-luciferase, luminescence, 4-6 h; cells express a hypersensitive GLP-1R form; P43220; Potency, µM (doses to about 45.6 µM), actives largely listed as activators
Target sequence (P43220 whole entry, looked up): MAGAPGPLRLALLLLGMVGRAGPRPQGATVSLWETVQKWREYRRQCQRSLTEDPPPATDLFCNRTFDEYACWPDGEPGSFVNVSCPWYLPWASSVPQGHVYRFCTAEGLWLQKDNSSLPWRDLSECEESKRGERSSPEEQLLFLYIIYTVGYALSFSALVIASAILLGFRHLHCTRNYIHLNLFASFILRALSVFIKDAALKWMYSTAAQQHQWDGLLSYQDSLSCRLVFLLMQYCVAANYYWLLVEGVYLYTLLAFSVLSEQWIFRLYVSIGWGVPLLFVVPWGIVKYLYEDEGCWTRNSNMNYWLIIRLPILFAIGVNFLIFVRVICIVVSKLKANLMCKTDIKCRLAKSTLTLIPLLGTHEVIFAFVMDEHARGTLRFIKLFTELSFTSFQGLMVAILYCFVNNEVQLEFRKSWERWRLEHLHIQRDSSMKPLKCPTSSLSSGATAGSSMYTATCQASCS
GLP1R inv ag: acts as inverse agonist at human GLP-1 receptor | HEK293 GLP-1R CRE-luciferase, luminescence, 24 h; GLP-1R form is constitutively active | hit rate 1.6% among 410,000 | Potency, µM (doses to about 38.3 µM), most hits filed as inhibitors | AID 624417; also: nearly all actives have a fitted effect of over 55% in size
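HEK293 cells stably co-expressing constitutively active GLP-1R and a cAMP-responsive luciferase reporter were seeded in DMEM with 10% Nu serum, given compounds after 12 h, and incubated 24 h at 37 deg C. Luminescence was then read.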
GLP1R cytotox: cytotoxicity counter-screen for GLP-1 receptor inverse agonists. HEK293 cAMP-luciferase reporter cells, luminescence, 24 h. Potency, µM (highest dose often 38.3 µM), most hits filed as inhibitors. hit rate 0.13% among 410,000;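 also: loss of luciferase light is scored as toxicity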
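MLSMR compounds, 24 hr on cells at 37 deg C/5% CO2; luminescence after luciferase reagent (12 min RT). Inhibition counted as the undesired cytotoxic outcome.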
a7 integrin act: integrin-mediated muscular dystrophy alleviation activation. alpha7betagal myoblasts, beta-gal FDG fluorescence, 48 h. Potency, µM (series often up to 38.3 µM), usual class: activators. hit rate 0.064% among 350,000. AID 624291; also: nearly all actives have a fitted effect of over 60% in size
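alpha7betagal+/- myoblasts (passage 13, 250/well) treated 48 h at 37C with compounds at 1:260 dilution of DMSO stock. Lysed, then beta-galactosidase activity read as FDG fluorescence (ex 480/em 540) after 30 min, with pre-read for autofluorescence.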
Each line names hits and unclear results; the compound was inactive in the other large screens. Calls follow the shape of the dose curve; as a rule, active = well fitted curve in the direction sought with a large enough effect; inconclusive = small, poorly fitted or top-dose-only effect, or another doubt; inactive = no such curve, though single readings can be large; an effect the other way counts as inactive or inconclusive.

CCc1ccccc1NC(=O)CCn1cccn1	none (no result: BRCA1 expr act, GLP1R ag, a7 integrin act)
Cc1cccc(NC(=O)c2oc3ccc(S(=O)(=O)N4CCCCC4)cc3c2C)c1C	none (no result: BRCA1 expr act, GLP1R ag, a7 integrin act)
CC(=O)c1ccc(NC(=O)CSc2nccn2C2CCCC2)cc1	none (no result: BRCA1 expr act, GLP1R ag, a7 integrin act)
COc1ccc(/C=C2\C=Cc3ccccc32)cc1OC	none (no result: GLP1R ag, GLP1R inv ag, GLP1R cytotox, a7 integrin act)
O=C1C(Nc2cccc(O)c2)=C(N2CCCCC2)C(=O)c2ccccc21	GLP1R inv ag inconclusive, GLP1R cytotox 3.55µM
Cc1ccc2nc(-c3ccc(NC(=S)NC4CC(C)(C)NC(C)(C)C4)cc3)sc2c1	GLP1R inv ag 5µM, GLP1R cytotox inconclusive
O=C(Nc1ccc2[nH]ncc2c1)c1ccccc1Cl	BRCA1 expr act 2.8µM
CCc1ccc(-n2c(SCc3cccc(F)c3)nc3[nH]ncc3c2=O)cc1	GLP1R inv ag inconclusive (no result: BRCA1 expr act, GLP1R ag, a7 integrin act)
COCc1c(C(=O)NCc2ccccc2CN2CCCC2)oc2ccccc12	GLP1R inv ag 10µM, a7 integrin act inconclusive
CC(C)(C)C(=O)CSc1n[nH]c(-c2ccccc2)n1	BRCA1 expr act 7.9µM (no result: GLP1R ag, GLP1R inv ag, GLP1R cytotox, a7 integrin act)
N#CCCN1CCN(Cc2cc(-c3ccccc3)ccc2O)CC1	none
CCOC(=O)c1ccccc1NC1c2ccccc2C(=O)N1c1cc(C)ccn1 (stereo not given)	GLP1R inv ag 13µM
Cn1c(/C=C/c2ccc(Br)cc2)c([N+](=O)[O-])c(=O)n(C)c1=O	GLP1R inv ag 4.47µM, GLP1R cytotox inconclusive
CCOc1ccc(N/C(C)=C\C(=O)c2ccc3c(c2)OCCO3)cc1	BRCA1 expr act 13µM, GLP1R inv ag inconclusive
COc1ccc(C2=C(C)C(=NCCCN3CCN(c4cc(Cl)ccc4C)CC3)NS2(=O)=O)cc1	GLP1R inv ag 8.91µM (no result: BRCA1 expr act, GLP1R ag, a7 integrin act)
CC(=O)N1CCc2c(sc3c2c(=O)n(-c2cc(Cl)ccc2C)c(=O)n3Cc2ccccc2F)C1	GLP1R inv ag inconclusive (no result: GLP1R ag, a7 integrin act)
CC(C)Sc1nnc(NC(=O)c2ccc3c(c2)OCO3)s1	BRCA1 expr act 2.5µM
O=C(Nc1ccccc1)Nc1cc(OCC(F)(F)F)cc(OCC(F)(F)F)c1	GLP1R inv ag 2.8µM, GLP1R cytotox 5.6µM
Cc1cccc(NC(=S)NC(NC(=O)c2ccco2)C(Cl)(Cl)Cl)c1 (stereo not given)	GLP1R inv ag 1.12µM, GLP1R cytotox inconclusive
COc1ccc(Cn2c(SCC(=O)N3CCN(c4ccc(F)cc4)CC3)nc3ccccc32)cc1	none (no result: BRCA1 expr act, GLP1R ag, a7 integrin act)
CC1(Cc2cc(Cl)ccc2C(F)(F)F)C(=O)Nc2ccc(-c3ccc(F)c(Cl)c3)cc21 (stereo not given)	GLP1R inv ag inconclusive, GLP1R cytotox 11.2µM (no result: a7 integrin act)
CCOC(=O)Nc1ccc2c(c1)ncn2C1CCCCC1	BRCA1 expr act 12.6µM, GLP1R cytotox inconclusive
NS(=O)(=O)c1ccc(CNC(=O)c2ccc(Cl)c(S(=O)(=O)NCc3ccccc3)c2)cc1	none
O=C(NCCC(=O)N1CCCCC1)c1ccc(Br)cc1	BRCA1 expr act 10µM
CC(NC(=O)/C(=C/c1ccc(OC(F)F)cc1)c1ccccc1)c1ccccc1 (stereo not given)	GLP1R inv ag 4.5µM
CCC(=O)N1c2nc(C(C)C)nn2C2(CCCCC2)[C@@H]2CCCC[C@@H]21	none (no result: BRCA1 expr act, GLP1R ag, a7 integrin act)
Cc1cccc(-c2noc(CN(C(=O)c3ccccc3Cl)C(C)C)n2)c1	GLP1R inv ag inconclusive (no result: BRCA1 expr act, GLP1R ag, a7 integrin act)
COC(=O)[C@@]12C[C@@H](CC(=O)NCc3ccc(C)o3)C(=O)N(Cc3ccccc3)C1=CCC(C)(C)C2	GLP1R inv ag inconclusive (no result: BRCA1 expr act, GLP1R ag, a7 integrin act)
COc1cc(SC)ccc1C(=O)Nc1ncc(C)s1	BRCA1 expr act inconclusive, GLP1R inv ag 10µM, a7 integrin act inconclusive
COc1ccc(C(CNC(=O)C(C)(C)Oc2ccc(Cl)cc2)N2CCCCC2)cc1 (stereo not given)	GLP1R inv ag inconclusive, GLP1R cytotox inconclusive
CCOC(=O)C1(Cc2ccccc2C)CCCN(C(=O)c2ccoc2)C1 (stereo not given)	none
c1ccc2c(CCC3CCNCC3)c[nH]c2c1	none (no result: BRCA1 expr act, GLP1R inv ag, GLP1R cytotox, a7 integrin act)
COc1ccc(C2Nc3ccccc3C(=O)N2Cc2ccco2)cc1CN1C(=O)c2ccccc2C1=O (stereo not given)	GLP1R inv ag inconclusive
Cc1nc(NC(=O)c2cccnc2Cl)sc1C	BRCA1 expr act 3.2µM
O=c1cc(-c2ccc(F)cc2)nc(SCc2nc(-c3ccc(Cl)cc3)no2)[nH]1	none (no result: BRCA1 expr act, GLP1R ag, a7 integrin act)
Cc1nn(C)c2c1c(C(F)(F)F)cc(=O)n2CC(=O)N1CCCCC1C (stereo not given)	GLP1R inv ag inconclusive (no result: BRCA1 expr act, GLP1R ag, a7 integrin act)
CCCCCC(=O)N1C[C@@H](n2cc(-c3ccc(F)cc3)nn2)[C@H](O)C[C@@H]1c1ccc(OC)cc1	GLP1R inv ag 11µM

Assay outcomes (PubChem BioAssay)
